From the supplement of paper PMC12494721
Where a name gives a salt, the structure may show the parent alone.

Legend:
Settings in all cases: 20 µM; incubation time: 27 h, anaerobic, 37 °C;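 for the amine columns active = adjusted P below 0.05 in both replicates with a change the same way and a mean fold change under 0.8 or over 1.25; inactive = the rest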
[1] = system: Clostridium sporogenes DSM 1664; assay: growth (OD595) fold change vs plate DMSO controls (fold change (ratio)); higher = more growth
Method in brief: (§1)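 Shaken 96-well cultures in mGAM, grown anaerobically for 27 h at 37 °C, were read at 595 nm. OD came from blank-subtracted readings, corrected for background with 20 µM compound solutions in water and scaled by a calibration factor of 5. Growth is the fold change versus the plate's median DMSO control. Values average 2 biological replicates, and any fold change above 1.5 is NA.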

Escherichia coli IAI1 [2] = assay: as above
Method in brief: as §1

[3] = system: Klebsiella aerogenes DSM 30053; assay: as above
Method in brief: as §1

[4] = system: Ruminococcus gnavus DSM 108212; assay: as above
Method in brief: as §1

[5] = system: Klebsiella aerogenes DSM 30053; assay: fold change of Histamine concentration vs plate DMSO controls (fold change (ratio)); higher = more amine produced, active = hit call of the paper (significant change in both replicates, either direction)
Method in brief: (§2)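 Extracts of whole anaerobic mGAM cultures were analysed for amines by LC–triple-quadrupole MS with dynamic MRM and external calibration curves, with drift corrected within batch. Four gut strains were grown at 37 °C for 27 h in 80 µL wells with compounds at 20 µM final, sweeteners at 50 µM final. Each value expresses fold change over plate DMSO controls. The average of 2 biological replicates is shown.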

[6] = system: Clostridium sporogenes DSM 1664; assay: fold change of Tryptamine concentration vs plate DMSO controls (fold change (ratio)); higher = more amine produced, active = hit call of the paper (significant change in both replicates, either direction)
Method in brief: as §2

[7] = system: Ruminococcus gnavus DSM 108212; assay: as above
Method in brief: as §2

Escherichia coli IAI1 [8] = assay: fold change of Putrescine concentration vs plate DMSO controls (fold change (ratio)); higher = more amine produced, active = hit call of the paper (significant change in both replicates, either direction)
Method in brief: as §2

[9] = system: Klebsiella aerogenes DSM 30053; assay: as above
Method in brief: as §2

Escherichia coli IAI1 [10] = assay: fold change of Cadaverine concentration vs plate DMSO controls (fold change (ratio)); higher = more amine produced, active = hit call of the paper (significant change in both replicates, either direction)
Method in brief: as §2

[11] = system: Klebsiella aerogenes DSM 30053; assay: as above
Method in brief: as §2

[12] = system: Ruminococcus gnavus DSM 108212; assay: fold change of 2-Phenylethylamine concentration vs plate DMSO controls (fold change (ratio)); higher = more amine produced, active = hit call of the paper (significant change in both replicates, either direction)
Method in brief: as §2

SMILES | growth [1] | growth (Escherichia coli IAI1 [2]) | growth [3] | growth [4] | fold change of Histamine concentration [5] | fold change of Tryptamine concentration [6] | fold change of Tryptamine concentration [7] | fold change of Putrescine concentration (Escherichia coli IAI1 [8]) | fold change of Putrescine concentration [9] | fold change of Cadaverine concentration (Escherichia coli IAI1 [10]) | fold change of Cadaverine concentration [11] | fold change of 2-Phenylethylamine concentration [12]
COCC(=O)N(c1c(C)cccc1C)[C@H](C)C(=O)OC | 0.945 | 1.01 | 1.03 | 0.974 | 1 (inactive) | 1.01 (inactive) | 1.02 (inactive) | 1.02 (inactive) | 0.996 (inactive) | 0.99 (inactive) | 1.01 (inactive) | 1.05 (inactive)
COc1ccc(C(=O)N2CCCC2=O)cc1 [Aniracetam] | 0.932 | 0.978 | 1.04 | 0.771 | 0.853 (inactive) | 1.09 (inactive) | 1.03 (inactive) | 0.929 (inactive) | 0.976 (inactive) | 1.02 (inactive) | 1.01 (inactive) | 1.03 (inactive)
CC(C)[N+](C)(CCC(C(N)=O)(c1ccccc1)c1ccccc1)C(C)C [Isopropamide iodide] | 1.04 | 1.09 | 0.982 | 1.39 | 1.01 (inactive) | 0.99 (inactive) | 0.909 (inactive) | 1.24 (inactive) | 1.01 (inactive) | 0.936 (inactive) | 0.997 (inactive) | 0.834 (inactive)
Cc1cccc(C)c1NC(=O)CN1CCCC1=O [Nefiracetam] | 1.01 | 0.985 | 1.02 | 1.06 | 0.973 (inactive) | 1.04 (inactive) | 1.01 (inactive) | 0.988 (inactive) | 1.01 (inactive) | 1.01 (inactive) | 1 (inactive) | 1.01 (inactive)
CSc1nnc(C(C)(C)C)c(=O)n1N | 0.994 | 1.01 | 1 | 0.945 | 0.976 (inactive) | 0.982 (inactive) | 1.07 (inactive) | 0.945 (inactive) | 0.978 (inactive) | 0.959 (inactive) | 1.04 (inactive) | 1.13 (inactive)
CC1(C)[C@H](C(=O)O[C@H](C#N)c2cccc(Oc3ccccc3)c2)[C@@H]1C=C(Br)Br | 1.12 | 0.981 | 0.998 | 1.02 | 1.02 (inactive) | 0.958 (inactive) | 0.967 (inactive) | 0.983 (inactive) | 1.01 (inactive) | 0.989 (inactive) | 1 (inactive) | 0.915 (inactive)
CCCCc1c(C)nc(NCC)nc1OS(=O)(=O)N(C)C | 0.862 | 1.04 | 0.957 | 0.952 | 1.03 (inactive) | 1.06 (inactive) | 0.959 (inactive) | 0.985 (inactive) | 0.995 (inactive) | 1.01 (inactive) | 0.998 (inactive) | 0.996 (inactive)
CN1COCN(Cc2cnc(Cl)s2)/C1=N\[N+](=O)[O-] | 0.973 | 1.02 | 1 | 0.969 | 1.01 (inactive) | 0.906 (inactive) | 0.912 (inactive) | 1.03 (inactive) | 1.01 (inactive) | 1.03 (inactive) | 0.993 (inactive) | 0.88 (inactive)
Cc1c(COC(=O)[C@@H]2[C@H](/C=C(\Cl)C(F)(F)F)C2(C)C)cccc1-c1ccccc1 (racemic) | 1.05 | 1.09 | 0.978 | 1.13 | 1.02 (inactive) | 0.975 (inactive) | 1.03 (inactive) | 1 (inactive) | 0.953 (inactive) | 0.864 (inactive) | 0.989 (inactive) | 1.07 (inactive)
C[C@]12COC(=O)C[C@@H]1CC[C@@H]1[C@@H]2CC[C@@]2(C)[C@H]1CC[C@]2(C)O [Oxandrolone] | 0.947 | 0.993 | 1.03 | 0.877 | 0.945 (inactive) | 0.945 (inactive) | 1.01 (inactive) | 0.974 (inactive) | 0.991 (inactive) | 1.02 (inactive) | 0.999 (inactive) | 1.06 (inactive)
COc1ccc(CN2CCNCC2)c(OC)c1OC [Trimetazidine dihydrochloride] | 0.945 | 0.975 | 0.973 | 1.15 | 1.12 (inactive) | 1.05 (inactive) | 1.03 (inactive) | 0.973 (inactive) | 1.02 (inactive) | 1.01 (inactive) | 0.971 (inactive) | 1.03 (inactive)
O=C(O[C@H]1C[N+]2(CCCOc3ccccc3)CCC1CC2)C(O)(c1cccs1)c1cccs1 [Aclidinium bromide] | 1.12 | 1.08 | 1.03 | 1.14 | 1.05 (inactive) | 1.01 (inactive) | 0.985 (inactive) | 1.08 (inactive) | 1 (inactive) | 0.982 (inactive) | 1 (inactive) | 0.963 (inactive)
CC(Oc1ccc(Oc2ncc(C(F)(F)F)cc2Cl)cc1)C(=O)O (stereo not given) | 1.02 | 1.03 | 1.01 | 0.977 | 0.989 (inactive) | 0.943 (inactive) | 0.974 (inactive) | 1.05 (inactive) | 0.988 (inactive) | 1.04 (inactive) | 0.981 (inactive) | 0.982 (inactive)
CC(C)(C)C(O)C(Oc1ccc(Cl)cc1)n1cncn1 (stereo not given) | 0.989 | 1.11 | 0.994 | 0.928 | 0.993 (inactive) | 0.962 (inactive) | 0.998 (inactive) | 1.08 (inactive) | 0.999 (inactive) | 0.937 (inactive) | 1 (inactive) | 0.975 (inactive)
O=C(NCNC(=O)NC1C(=O)NC(=O)N1CO)NC1C(=O)NC(=O)N1CO (stereo not given) [Imidurea] | 1.05 | 1.06 | 0.987 | 1.19 | 1.02 (inactive) | 0.998 (inactive) | 1.01 (inactive) | 1.01 (inactive) | 1 (inactive) | 1 (inactive) | 0.994 (inactive) | 1 (inactive)
O=C1c2ccccc2C(=O)N1SC(Cl)(Cl)Cl | 1.06 | 1 | 0.997 | 0.937 | 1 (inactive) | 0.983 (inactive) | 0.999 (inactive) | 1.05 (inactive) | 1 (inactive) | 0.969 (inactive) | 0.988 (inactive) | 0.999 (inactive)
CN1[C@@H]2CC[C@H]1C[C@@H](OC1c3ccccc3CCc3ccccc31)C2 [Deptropine citrate] | 0.826 | 1 | 0.992 | 0.954 | 1.06 (inactive) | 1.17 (inactive) | 0.877 (inactive) | 1.04 (inactive) | 1.02 (inactive) | 1.11 (inactive) | 0.999 (inactive) | 0.928 (inactive)
CCN(CC)c1nc(C)cc(OP(=S)(OC)OC)n1 | 1.04 | 1.01 | 0.98 | 1.13 | 1.01 (inactive) | 1.06 (inactive) | 1.06 (inactive) | 1.02 (inactive) | 0.969 (inactive) | 0.901 (inactive) | 1 (inactive) | 1.05 (inactive)
COC[C@@H](NC(C)=O)C(=O)NCc1ccccc1 [Lacosamide] | 1.07 | 1.01 | 1.06 | 0.96 | 1.08 (inactive) | 1 (inactive) | 1.04 (inactive) | 1.01 (inactive) | 1.02 (inactive) | 1 (inactive) | 1 (inactive) | 1.07 (inactive)
CCc1nn(C)c(C(=O)NCc2ccc(Oc3ccc(C)cc3)cc2)c1Cl | 0.969 | 1.02 | 1.01 | 1.17 | 0.963 (inactive) | 0.927 (inactive) | 1.02 (inactive) | 0.947 (inactive) | 1 (inactive) | 1.01 (inactive) | 0.998 (inactive) | 1.04 (inactive)
COc1ccc(Cc2nccc3cc(OC)c(OC)cc23)cc1OC [Papaverine hydrochloride] | 1.17 | 1.02 | 1.08 | 0.848 | 0.961 (inactive) | 1 (inactive) | 0.99 (inactive) | 0.964 (inactive) | 0.992 (inactive) | 1.22 (inactive) | 1.02 (inactive) | 1.06 (inactive)
C[N+]1([O-])[C@@H]2C[C@@H](OC(=O)[C@H](CO)c3ccccc3)C[C@H]1[C@@H]1O[C@@H]12 (stereo not given in full) [Scopolamin-N-oxide hydrobromide] | 1.05 | 1.03 | 1.01 | 0.938 | 0.988 (inactive) | 1.01 (inactive) | 1.13 (inactive) | 1 (inactive) | 0.931 (inactive) | 0.991 (inactive) | 1.01 (inactive) | 1.13 (inactive)
c1ccc2c(c1)ccc1c3ccccc3sc21 [Benzo[b]naphtho[2,1-d]thiophene] | 0.989 | 0.988 | 1.11 | 1.07 | 1.02 (inactive) | 0.962 (inactive) | 1.01 (inactive) | 1.01 (inactive) | 1.03 (inactive) | 0.992 (inactive) | 1.01 (inactive) | 0.99 (inactive)
CC(C)N1C(=O)N(c2ccccc2)CS/C1=N\C(C)(C)C | 1.04 | 1.03 | 1.03 | 0.99 | 0.967 (inactive) | 1.03 (inactive) | 1.03 (inactive) | 1.02 (inactive) | 1.03 (inactive) | 1.06 (inactive) | 1.01 (inactive) | 0.961 (inactive)
COCC(=O)N(c1c(C)cccc1C)C(C)C(=O)OC (stereo not given) | 0.957 | 1.02 | 1.04 | 1.02 | 0.965 (inactive) | 0.98 (inactive) | 0.983 (inactive) | 1.04 (inactive) | 1 (inactive) | 1.01 (inactive) | 1.01 (inactive) | 0.983 (inactive)
